Test results from article PMC4336329 (PLoS ONE, 2015).
Screen size: about 310,000 compounds; about 14,000 (4.5%) showed an effect of 50% or more. Effects have a minus sign here. Many of the other results were omitted from the sample, so strong results are more common in it than they were.

Biological target: human ether-à-go-go-related gene (hERG) potassium channel (human, UniProt Q12809)
Assay: primary screen, population patch clamp on CHO cells stably expressing hERG; higher = less effect of the substance
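Further: peak tail current of the secondary pulse compared with the same well before compound.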

Sequence of human ether-à-go-go-related gene (hERG) potassium channel (Q12809 whole entry, looked up): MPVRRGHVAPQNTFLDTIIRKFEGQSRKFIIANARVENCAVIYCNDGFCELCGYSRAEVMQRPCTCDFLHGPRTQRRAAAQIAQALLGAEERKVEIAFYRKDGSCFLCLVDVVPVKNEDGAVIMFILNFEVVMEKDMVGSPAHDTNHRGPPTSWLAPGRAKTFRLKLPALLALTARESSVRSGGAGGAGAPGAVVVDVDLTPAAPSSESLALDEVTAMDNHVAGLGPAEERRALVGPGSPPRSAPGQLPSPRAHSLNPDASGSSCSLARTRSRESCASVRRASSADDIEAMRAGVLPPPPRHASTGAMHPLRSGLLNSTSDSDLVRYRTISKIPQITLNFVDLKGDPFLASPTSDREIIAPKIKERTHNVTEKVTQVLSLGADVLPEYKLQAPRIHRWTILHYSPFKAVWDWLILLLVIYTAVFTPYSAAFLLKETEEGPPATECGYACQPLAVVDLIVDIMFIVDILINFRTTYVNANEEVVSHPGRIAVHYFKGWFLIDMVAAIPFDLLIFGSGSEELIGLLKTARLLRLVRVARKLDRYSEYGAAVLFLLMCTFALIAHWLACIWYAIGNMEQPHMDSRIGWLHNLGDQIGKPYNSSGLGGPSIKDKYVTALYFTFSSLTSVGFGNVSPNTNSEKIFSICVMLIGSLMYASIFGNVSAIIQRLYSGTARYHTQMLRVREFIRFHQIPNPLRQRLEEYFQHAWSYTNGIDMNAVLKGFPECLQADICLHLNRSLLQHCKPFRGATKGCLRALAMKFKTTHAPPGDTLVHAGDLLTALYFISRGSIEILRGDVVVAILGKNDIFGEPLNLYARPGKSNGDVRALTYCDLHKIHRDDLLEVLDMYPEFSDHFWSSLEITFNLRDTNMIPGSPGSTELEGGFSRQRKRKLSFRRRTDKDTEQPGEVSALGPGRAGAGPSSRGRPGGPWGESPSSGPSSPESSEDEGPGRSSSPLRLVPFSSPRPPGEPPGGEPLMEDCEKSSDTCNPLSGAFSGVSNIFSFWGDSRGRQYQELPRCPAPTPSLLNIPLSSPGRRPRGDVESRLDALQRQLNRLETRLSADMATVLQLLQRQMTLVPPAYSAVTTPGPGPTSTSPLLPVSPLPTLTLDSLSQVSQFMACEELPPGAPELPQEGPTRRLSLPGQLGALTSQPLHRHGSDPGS

Q: Which “hERG current change (%, negative = inhibition) at 10uM” value does the source give for `CSc1cccc(CN2CCC(Oc3ccc(C(=O)N4CCCCC4)cc3)CC2)c1` here?
A: -25.2%

Q: For `CC(C)[C@@H](N)C(=O)N/N=C/c1ccc2nccnc2c1.Cl`, which “hERG current change (%, negative = inhibition) at 10uM” value is on record?
A: 17.1%

Q: `O=C1CCN(CCCc2ccccc2)CCN1[C@H](CO)c1ccccc1` was tested. Which “hERG current change (%, negative = inhibition) at 10uM” value did it give?
A: -29.7%

Q: How did the “hERG current change (%, negative = inhibition) at 10uM” value turn out when `CCN(CC)S(=O)(=O)c1ccc(OC)c(NC(=O)Cn2cnc3c2c(=O)n(C)c(=O)n3C)c1` was run?
A: -41.3%

Q: Which “hERG current change (%, negative = inhibition) at 10uM” value does the source give for `CN1CCN(C(CNS(=O)(=O)c2ccc([N+](=O)[O-])cc2)c2ccc(F)cc2)CC1` (stereo not shown) here?
A: -67.6%

Q: With `CC(C)Oc1ccc(CNC(=O)Oc2ccccc2)cc1` as the molecule, how does the “hERG current change (%, negative = inhibition) at 10uM” value read?
A: 8.19%

Q: For `CN(C)CCNC(=O)c1cc2c(s1)-c1ccccc1OC2`, which “hERG current change (%, negative = inhibition) at 10uM” value is on record?
A: -67.2%

Q: `O=C(NCC(O)c1ccccc1)c1ccc(Cl)c(S(=O)(=O)N2CCCC2)c1` (stereo not shown) was tested. Which “hERG current change (%, negative = inhibition) at 10uM” value did it give?
A: -0.367%

Q: Which “hERG current change (%, negative = inhibition) at 10uM” value does the source give for `Cl.O=C(CCN1CCOCC1)Nc1ccc(Cl)cc1` here?
A: 6.33%

Q: How did the “hERG current change (%, negative = inhibition) at 10uM” value turn out when `CCc1ccc2c(CC(=O)Nc3cccc(S(=O)(=O)N4CCOCC4)c3)coc2c1` was run?
A: -0.796%

Q: How did the “hERG current change (%, negative = inhibition) at 10uM” value turn out when `CCN1CCN(C/C(C)=C/c2ccccc2)CC1` was run?
A: 4.72%

Q: For `Cc1ccc2nc3c(c(N)c2c1)CCN3C.O=C(O)C(=O)O`, which “hERG current change (%, negative = inhibition) at 10uM” value is on record?
A: -33.1%

Q: Which “hERG current change (%, negative = inhibition) at 10uM” value does the source give for `Cc1cc(C(=O)C(=O)O)c(C)n1-c1ccc(Cl)cc1` here?
A: -43.4%

Q: With `CC(C)Cc1nnc(NC(=O)CCC(=O)N2CCN(c3ccc([N+](=O)[O-])cc3)CC2)s1` as the molecule, how does the “hERG current change (%, negative = inhibition) at 10uM” value read?
A: -72.3%

Q: With `COc1ccc(NC(=O)Nc2ncn(Cc3cccc(C(F)(F)F)c3)n2)cc1OC` as the molecule, how does the “hERG current change (%, negative = inhibition) at 10uM” value read?
A: -32.5%

Q: With `CC(C)c1ccc(NC(=O)CNC(=O)Cn2ccc3ccccc3c2=O)cc1` as the molecule, how does the “hERG current change (%, negative = inhibition) at 10uM” value read?
A: 16.7%

Q: With `O=C(NCCN1CCOCC1)c1ccccc1N1C(=O)[C@@H]2Cc3c([nH]c4ccccc34)C(c3ccc(F)cc3)N2C1=O` (stereo partly shown) as the molecule, how does the “hERG current change (%, negative = inhibition) at 10uM” value read?
A: -47.2%

Q: Which “hERG current change (%, negative = inhibition) at 10uM” value does the source give for `COc1cc(C(=O)N(C)CC2CCN(CCc3cccc(C(F)(F)F)c3)CC2)ccc1C` here?
A: -78.8%

Q: `COc1cc(CN2CCN(CCCc3ccccc3)C(CCO)C2)cc(OC)c1O` (stereo not shown) was tested. Which “hERG current change (%, negative = inhibition) at 10uM” value did it give?
A: -61.5%

Q: `O=C(O)c1cccc(Nc2ncnc3ccc(Br)cc23)c1` was tested. Which “hERG current change (%, negative = inhibition) at 10uM” value did it give?
A: -1.55%

Q: For `CCN(CC)S(=O)(=O)c1cccc(-c2n[nH]c(=S)n2/N=C/c2ccc(C(=O)OC)cc2)c1`, which “hERG current change (%, negative = inhibition) at 10uM” value is on record?
A: -34%

Q: For `Cn1c(=O)n(Cc2ccco2)c(=N)c2c3c(sc21)CCCC3`, which “hERG current change (%, negative = inhibition) at 10uM” value is on record?
A: -31.4%

Q: Which “hERG current change (%, negative = inhibition) at 10uM” value does the source give for `COc1cccc2cc(C(=O)C3=C(O)C(=O)N(CCN4CCOCC4)C3c3cccs3)oc12` (stereo not shown) here?
A: 13.1%

Q: `CCn1c(SCC(=O)Nc2oc(C)c3c(C)n[nH]c(=O)c23)nc2sc(C)c(C)c2c1=O` was tested. Which “hERG current change (%, negative = inhibition) at 10uM” value did it give?
A: -61.7%

Q: Which “hERG current change (%, negative = inhibition) at 10uM” value does the source give for `COC(=O)C(C(=O)OC)C(C[N+](=O)[O-])c1ccc(OC)cc1` (stereo not shown) here?
A: -6.91%

Q: `N=c1c(C(=O)NCC2CCCO2)cc2c(=O)n3ccccc3nc2n1Cc1ccc(Cl)cc1` (stereo not shown) was tested. Which “hERG current change (%, negative = inhibition) at 10uM” value did it give?
A: -77.2%

Q: Which “hERG current change (%, negative = inhibition) at 10uM” value does the source give for `Cn1c(SCC(=O)Nc2nccs2)nnc1-c1ccco1` here?
A: -5.22%
